Results published in PubChem BioAssay.
Active and inactive are the calls of the source.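 The calls were made as follows, unless noted: active = calcium signal rise above buffer-control mean plus 5 SD in both duplicates, and also a hit in the primary screen; inactive = the rest.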

What follows are compounds tested against Short transient receptor potential channel 6 (Mus musculus) (UniProt Q61143) (assay: positive modulators of mouse TRPC6 channel – HEK293 cells, membrane potential dye, duplicate, selectivity assay for TRPC4 potentiator project, confirmation (AID 434952;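 active = compound raising the membrane signal above positive-control mean plus 3 SD in both repeats, and a primary screen hit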)). Conditions: HEK293 TRPC6, membrane potential dye fluorescence, at 10 µM, maximal acetylcholine added after compound.
Chain of Short transient receptor potential channel 6 (Mus musculus) (Q61143 whole entry, looked up): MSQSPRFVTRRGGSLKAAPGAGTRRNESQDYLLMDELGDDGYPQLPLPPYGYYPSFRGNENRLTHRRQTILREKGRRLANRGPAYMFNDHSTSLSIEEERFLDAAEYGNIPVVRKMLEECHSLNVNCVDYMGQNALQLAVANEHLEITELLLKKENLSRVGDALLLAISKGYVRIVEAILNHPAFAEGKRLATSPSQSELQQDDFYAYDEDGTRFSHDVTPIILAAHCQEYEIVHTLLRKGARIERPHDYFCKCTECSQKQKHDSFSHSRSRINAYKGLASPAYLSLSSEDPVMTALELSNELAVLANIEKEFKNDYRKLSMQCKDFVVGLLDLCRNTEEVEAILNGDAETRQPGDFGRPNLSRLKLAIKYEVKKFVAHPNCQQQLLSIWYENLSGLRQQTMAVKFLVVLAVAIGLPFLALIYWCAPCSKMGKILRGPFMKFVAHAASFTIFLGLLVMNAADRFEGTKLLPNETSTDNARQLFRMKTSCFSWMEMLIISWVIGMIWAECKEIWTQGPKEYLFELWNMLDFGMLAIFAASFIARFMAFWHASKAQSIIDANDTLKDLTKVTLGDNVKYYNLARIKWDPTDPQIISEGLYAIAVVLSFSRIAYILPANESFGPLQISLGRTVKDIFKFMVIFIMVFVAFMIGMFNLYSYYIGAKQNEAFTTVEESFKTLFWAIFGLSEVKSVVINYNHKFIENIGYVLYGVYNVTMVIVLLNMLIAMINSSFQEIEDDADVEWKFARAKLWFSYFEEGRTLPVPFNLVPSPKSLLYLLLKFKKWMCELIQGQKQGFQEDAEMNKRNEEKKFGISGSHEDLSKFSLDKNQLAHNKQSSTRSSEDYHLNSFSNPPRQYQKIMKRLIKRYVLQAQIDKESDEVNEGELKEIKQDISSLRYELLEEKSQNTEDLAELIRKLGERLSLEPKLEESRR
In the case of `CCN1CCN(c2ccc(S(=O)(=O)N3CCCCC3)cc2NC(=O)c2cccc(OC(F)F)c2)CC1`, the outcome is reported as “inactive”.
In the case of `Fc1ccc(CN2C3=NCCCN3c3ccccc32)cc1`, the outcome is reported as “inactive”.
`COc1ccc(-n2cc(CNCc3cnc4ccccn34)c(-c3cccc(F)c3)n2)cc1` was tested, and the outcome was “inactive”.
In the case of `N=c1c(C(=O)NCc2ccc(F)cc2)cc2c(=O)n3ccccc3nc2n1Cc1ccco1`, the outcome is reported as “inactive”.
`O=C1CC2(CCN(S(=O)(=O)c3ccccc3F)CC2)Oc2ccccc21` was tested, and the outcome was “inactive”.
For `O=C1Cc2ccccc2Sc2c(OCCN3CCCCC3)cccc21`, the outcome was “inactive”.
`C/C(CC(=O)NCc1ccc(Cl)cc1)=N\NC(=O)COc1ccc(C)cc1Br` was tested, and the outcome was “inactive”.
For `CCCCNc1c(-c2ccc(SC(C)CC)c(OC)c2)nc2ccc(C)cn12` (stereo not drawn), the outcome was “inactive”.
With `CCOC(=O)C1NN=C(C(=O)c2ccccc2)C1c1ccc(Cl)cc1` (stereo not drawn) the outcome was “inactive”.
With `O=[N+]([O-])c1ccc(N2CCN(CCOc3nonc3-c3ccccc3)CC2)c(Cl)c1` the outcome was “inactive”.
In the case of `COc1ccc(-c2cc(C(=O)N3CC(C)CC(C)C3)c3ccccc3n2)cc1` (stereo not drawn), the outcome is reported as “inactive”.
`COC(=O)c1cc(N2CCN(C)CC2)nc2ccccc12` was tested, and the outcome was “inactive”.
For `COc1cc(C2c3c(-c4ccccc4)n[nH]c3C(=O)N2c2ccccc2)ccc1O` (stereo not drawn), the outcome was “inactive”.
For `O=C(c1ccccc1)c1coc2ccc(O)c(CN3CCOCC3)c12`, the outcome was “inactive”.
In the case of `CN(C)S(=O)(=O)c1cccc(COC(=O)c2ccc(Cl)cc2O)c1`, the outcome is reported as “inactive”.
In the case of `CCOC(=O)C1=C(C)N(c2ccccc2)C(=O)NC1c1cccc([N+](=O)[O-])c1` (stereo not drawn), the outcome is reported as “inactive”.
With `Cc1cc(=O)oc2cc(NC(=S)NCc3ccccn3)ccc12` the outcome was “inactive”.
In the case of `Cc1nnc(Sc2cc(NCCCO)c([N+](=O)[O-])c3nonc23)s1`, the outcome is reported as “inactive”.
For `CCOC(=O)C1=NNC(C(=O)c2ccc(Cl)cc2)C1c1ccc(OC)cc1` (stereo not drawn), the outcome was “inactive”.
In the case of `CN1CCN(NC(=O)Nc2cc(Cl)cc(Cl)c2)CC1`, the outcome is reported as “inactive”.
In the case of `Cc1ccc(C[n+]2cccc(-c3ccccc3)c2)c(C)c1`, the outcome is reported as “inactive”.
`Cc1ccc(C(=O)C[n+]2cccc3cc(C)ccc32)cc1` was tested, and the outcome was “inactive”.
For `COc1ccc(OC)c(NC(=O)COC(=O)Cc2ccc(-c3ccccc3)cc2)c1`, the outcome was “inactive”.
In the case of `CC(C)c1ccc(C(C)NCCS(=O)(=O)c2ccc(Br)cc2)cc1` (stereo not drawn), the outcome is reported as “inactive”.
`Cc1ccc(C)c(N(CC(=O)NC2CCCC2)C(=O)c2csnn2)c1` was tested, and the outcome was “inactive”.
In the case of `Cc1ccc(-n2c(N)cc(=O)nc2SCC(=O)N2CCN(c3ccccc3)CC2)cc1`, the outcome is reported as “inactive”.
With `N=c1c(C(=O)NCC2CCCO2)cc2c(=O)n3ccccc3nc2n1Cc1ccc(Cl)cc1` (stereo not drawn) the outcome was “inactive”.
In the case of `CN(CCNC(=O)c1ccc(/C=N/O)nc1)Cc1ccccc1`, the outcome is reported as “inactive”.
With `CCOC(=O)C1=C(CNCCc2ccc(Cl)cc2)NC(=O)NC1c1cccc([N+](=O)[O-])c1` (stereo not drawn) the outcome was “inactive”.
For `O=C(NCC(c1ccco1)N1CCc2ccccc2C1)c1ccc(F)cc1` (stereo not drawn), the outcome was “inactive”.
`CCCc1c(-c2ccc(O)cc2)nn(-c2ccc(O)cc2)c1-c1ccc(O)cc1` was tested, and the outcome was “inactive”.
With `Cc1ccc(-c2c(C(=O)N/N=C/c3ccc(OC(C)C)cc3)nnn2-c2nonc2N)cc1` the outcome was “inactive”.
`CCOC(=O)CSc1nc2ccccc2c(=O)n1C1CCCC1` was tested, and the outcome was “inactive”.
For `CCN1C(=O)/C(=C/C=C2\N(CC)c3cc(S(=O)(=O)N(C)C)ccc3N2c2ccccc2)SC1=S`, the outcome was “inactive”.
With `CCCCn1c(N)c(N(CCOC)C(=O)c2ccc(-c3ccc(C(C)=O)cc3)o2)c(=O)[nH]c1=O` the outcome was “inactive”.
For `CC(C)CN(C(=O)C1CC1)c1c(N)n(Cc2ccccc2)c(=O)[nH]c1=O`, the outcome was “inactive”.
With `CCOC(=O)CC(NS(=O)(=O)c1ccc(OC)c(C)c1)c1cccc([N+](=O)[O-])c1` (stereo not drawn) the outcome was “inactive”.
For `Clc1ccc2nc(CN3CCCc4ccccc43)cn2c1`, the outcome was “inactive”.
`Cc1cc(Cl)ccc1OC(C)C(=O)Nc1ccccc1N1CCOCC1` (stereo not drawn) was tested, and the outcome was “inactive”.

Each compound was assayed against Short transient receptor potential channel 4 (Mus musculus) (UniProt Q9QUQ5) (assay: calcium flux activators in TRPC4/5HT1a cells, counter-screen for TRPC4 activator project, cell-based, second counter screen, HEK293 TRPC4/5HT1a, Fluo-4 (AID 434977)). Conditions: Fluo-4 calcium flux, at 10 µM.
For `CCN1CCN(c2ccc(S(=O)(=O)N3CCCCC3)cc2NC(=O)c2cccc(OC(F)F)c2)CC1`, the outcome was “inactive”.
With `Fc1ccc(CN2C3=NCCCN3c3ccccc32)cc1` the outcome was “inactive”.
For `COc1ccc(-n2cc(CNCc3cnc4ccccn34)c(-c3cccc(F)c3)n2)cc1`, the outcome was “inactive”.
In the case of `N=c1c(C(=O)NCc2ccc(F)cc2)cc2c(=O)n3ccccc3nc2n1Cc1ccco1`, the outcome is reported as “inactive”.
`O=C1CC2(CCN(S(=O)(=O)c3ccccc3F)CC2)Oc2ccccc21` was tested, and the outcome was “inactive”.
For `O=C1Cc2ccccc2Sc2c(OCCN3CCCCC3)cccc21`, the outcome was “inactive”.
For `C/C(CC(=O)NCc1ccc(Cl)cc1)=N\NC(=O)COc1ccc(C)cc1Br`, the outcome was “inactive”.
For `CCCCNc1c(-c2ccc(SC(C)CC)c(OC)c2)nc2ccc(C)cn12` (stereo not drawn), the outcome was “inactive”.
`CCOC(=O)C1NN=C(C(=O)c2ccccc2)C1c1ccc(Cl)cc1` (stereo not drawn) was tested, and the outcome was “inactive”.
In the case of `O=[N+]([O-])c1ccc(N2CCN(CCOc3nonc3-c3ccccc3)CC2)c(Cl)c1`, the outcome is reported as “inactive”.
In the case of `COc1ccc(-c2cc(C(=O)N3CC(C)CC(C)C3)c3ccccc3n2)cc1` (stereo not drawn), the outcome is reported as “inactive”.
For `COC(=O)c1cc(N2CCN(C)CC2)nc2ccccc12`, the outcome was “inactive”.
In the case of `COc1cc(C2c3c(-c4ccccc4)n[nH]c3C(=O)N2c2ccccc2)ccc1O` (stereo not drawn), the outcome is reported as “inactive”.
In the case of `O=C(c1ccccc1)c1coc2ccc(O)c(CN3CCOCC3)c12`, the outcome is reported as “inactive”.
In the case of `CN(C)S(=O)(=O)c1cccc(COC(=O)c2ccc(Cl)cc2O)c1`, the outcome is reported as “inactive”.
For `CCOC(=O)C1=C(C)N(c2ccccc2)C(=O)NC1c1cccc([N+](=O)[O-])c1` (stereo not drawn), the outcome was “inactive”.
With `Cc1cc(=O)oc2cc(NC(=S)NCc3ccccn3)ccc12` the outcome was “inactive”.
With `Cc1nnc(Sc2cc(NCCCO)c([N+](=O)[O-])c3nonc23)s1` the outcome was “inactive”.
In the case of `CCOC(=O)C1=NNC(C(=O)c2ccc(Cl)cc2)C1c1ccc(OC)cc1` (stereo not drawn), the outcome is reported as “inactive”.
For `CN1CCN(NC(=O)Nc2cc(Cl)cc(Cl)c2)CC1`, the outcome was “inactive”.
With `Cc1ccc(C[n+]2cccc(-c3ccccc3)c2)c(C)c1` the outcome was “inactive”.
`Cc1ccc(C(=O)C[n+]2cccc3cc(C)ccc32)cc1` was tested, and the outcome was “inactive”.
In the case of `COc1ccc(OC)c(NC(=O)COC(=O)Cc2ccc(-c3ccccc3)cc2)c1`, the outcome is reported as “inactive”.
With `CC(C)c1ccc(C(C)NCCS(=O)(=O)c2ccc(Br)cc2)cc1` (stereo not drawn) the outcome was “inactive”.
With `Cc1ccc(C)c(N(CC(=O)NC2CCCC2)C(=O)c2csnn2)c1` the outcome was “inactive”.
With `Cc1ccc(-n2c(N)cc(=O)nc2SCC(=O)N2CCN(c3ccccc3)CC2)cc1` the outcome was “inactive”.
`N=c1c(C(=O)NCC2CCCO2)cc2c(=O)n3ccccc3nc2n1Cc1ccc(Cl)cc1` (stereo not drawn) was tested, and the outcome was “inactive”.
In the case of `CN(CCNC(=O)c1ccc(/C=N/O)nc1)Cc1ccccc1`, the outcome is reported as “inactive”.
For `CCOC(=O)C1=C(CNCCc2ccc(Cl)cc2)NC(=O)NC1c1cccc([N+](=O)[O-])c1` (stereo not drawn), the outcome was “inactive”.
`O=C(NCC(c1ccco1)N1CCc2ccccc2C1)c1ccc(F)cc1` (stereo not drawn) was tested, and the outcome was “inactive”.
In the case of `CCCc1c(-c2ccc(O)cc2)nn(-c2ccc(O)cc2)c1-c1ccc(O)cc1`, the outcome is reported as “inactive”.
In the case of `Cc1ccc(-c2c(C(=O)N/N=C/c3ccc(OC(C)C)cc3)nnn2-c2nonc2N)cc1`, the outcome is reported as “inactive”.
`CCOC(=O)CSc1nc2ccccc2c(=O)n1C1CCCC1` was tested, and the outcome was “inactive”.
For `CCN1C(=O)/C(=C/C=C2\N(CC)c3cc(S(=O)(=O)N(C)C)ccc3N2c2ccccc2)SC1=S`, the outcome was “inactive”.
In the case of `CCCCn1c(N)c(N(CCOC)C(=O)c2ccc(-c3ccc(C(C)=O)cc3)o2)c(=O)[nH]c1=O`, the outcome is reported as “inactive”.
With `CC(C)CN(C(=O)C1CC1)c1c(N)n(Cc2ccccc2)c(=O)[nH]c1=O` the outcome was “inactive”.
`CCOC(=O)CC(NS(=O)(=O)c1ccc(OC)c(C)c1)c1cccc([N+](=O)[O-])c1` (stereo not drawn) was tested, and the outcome was “inactive”.
In the case of `Clc1ccc2nc(CN3CCCc4ccccc43)cn2c1`, the outcome is reported as “inactive”.
For `Cc1cc(Cl)ccc1OC(C)C(=O)Nc1ccccc1N1CCOCC1` (stereo not drawn), the outcome was “inactive”.
